# Values without a mark were called inactive. For some of these results: Results with a measured potency or affinity are listed apart. Calls of active or inactive are those of the source. Unless noted, how the calls were made is not given here.
# Key:
# [1] = antimalarial activity against Dd2 strain (AID 2302;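 active means growth inhibition above 50% at the single 2 µM test dose, taken to imply half-maximal potency below 2 µM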;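 further: 0% = DMSO untreated growth and 100% = chloroquine plus artemisinin killed control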); settings: P. falciparum Dd2 in RBCs, LDH growth readout, 72 h; at 2 µM; stronger effect = higher value
# [2] = HepG2 cytotoxicity, primary screen, cytotoxicity control for P. falciparum antimalarial project, cell-based, ATP luminescence (AID 2303;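 active means inhibition above 50%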;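 further: 0% = DMSO wells and 100% = digitonin-killed cells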); settings: HepG2 viability, 24-48 h, at 10 µM, stronger effect = higher value
# [3] = target: L-lactate dehydrogenase (Plasmodium falciparum (isolate CDC / Honduras)) (UniProt Q27743); test: PfLDH activity inhibition – cell lysate, 3D7 strain, counter-screen for P. falciparum growth inhibition project (AID 2304);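 further: 0% = vehicle and 100% = reference inhibitor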; settings: P. falciparum 3D7 crude extract, LDH APAD/NBT absorbance; at 2 µM; stronger effect = higher value
# [4] = inhibition of 3D7 malaria parasite growth – strain 3D7 (AID 2306);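 further: 0% = DMSO wells and 100% = chloroquine plus artemisinin control wells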; settings: P. falciparum 3D7 erythrocytic growth, LDH absorbance, 72 h; at 2 µM; stronger effect = higher value
# [5] = target: Calcium-dependent protein kinase 1 (Plasmodium falciparum (isolate 3D7)) (UniProt P62344); test: PfCDPK1 kinase inhibitors, biochemical, TCAMS library (AID 1159585; cut-off not given, nearly all actives have IC50 up to about 0.98 µM;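 further: inhibitors leave more ATP so luminescence rises with inhibition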); settings: recombinant PfCDPK1, Kinase-Glo ATP depletion luminescence
# [6] = target: Plasmodium falciparum protein kinase 6 (PK6, PF3D7_1337100) (UniProt Q8IDW1); test: PfPK6 kinase inhibitors, biochemical, TCAMS library (AID 1159586); settings: recombinant PfPK6, Kinase-Glo ATP depletion luminescence
# [7] = target: Protein kinase 7 (PK7), Plasmodium falciparum 3D7 (PF3D7_0213400) (UniProt Q7YTF7); test: inhibition of Plasmodium PK7 catalytic activity – biochemical, TCAMS antimalarial set, Kinase-Glo luminescence (AID 1159587); settings: recombinant PfPK7, Kinase-Glo ATP depletion luminescence
# [8] = target: Calcium-dependent protein kinase 4 (Plasmodium falciparum (isolate 3D7)) (UniProt Q8IBS5); test: PfCDPK4 kinase inhibitors, biochemical, TCAMS library (AID 1159588; cut-off not given, nearly all actives have IC50 up to about 0.91 µM); settings: recombinant PfCDPK4, Kinase-Glo ATP depletion luminescence
# Chain of Calcium-dependent protein kinase 4 (Plasmodium falciparum (isolate 3D7)) (Q8IBS5 whole entry, looked up): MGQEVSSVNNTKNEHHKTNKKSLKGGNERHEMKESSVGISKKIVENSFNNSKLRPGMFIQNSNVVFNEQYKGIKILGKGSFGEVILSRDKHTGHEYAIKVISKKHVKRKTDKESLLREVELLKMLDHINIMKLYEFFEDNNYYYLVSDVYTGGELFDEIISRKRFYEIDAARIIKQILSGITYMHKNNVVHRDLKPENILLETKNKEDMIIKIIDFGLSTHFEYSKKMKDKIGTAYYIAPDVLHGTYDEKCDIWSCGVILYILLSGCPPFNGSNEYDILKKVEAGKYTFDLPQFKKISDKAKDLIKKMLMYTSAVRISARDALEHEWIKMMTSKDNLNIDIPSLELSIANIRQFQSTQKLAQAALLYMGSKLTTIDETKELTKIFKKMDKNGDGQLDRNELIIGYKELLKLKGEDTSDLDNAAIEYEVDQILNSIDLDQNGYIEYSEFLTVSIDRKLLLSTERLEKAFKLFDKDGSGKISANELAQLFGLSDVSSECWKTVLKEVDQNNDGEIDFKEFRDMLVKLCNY
# Chain of Protein kinase 7 (PK7), Plasmodium falciparum 3D7 (PF3D7_0213400) (Q7YTF7 1-343): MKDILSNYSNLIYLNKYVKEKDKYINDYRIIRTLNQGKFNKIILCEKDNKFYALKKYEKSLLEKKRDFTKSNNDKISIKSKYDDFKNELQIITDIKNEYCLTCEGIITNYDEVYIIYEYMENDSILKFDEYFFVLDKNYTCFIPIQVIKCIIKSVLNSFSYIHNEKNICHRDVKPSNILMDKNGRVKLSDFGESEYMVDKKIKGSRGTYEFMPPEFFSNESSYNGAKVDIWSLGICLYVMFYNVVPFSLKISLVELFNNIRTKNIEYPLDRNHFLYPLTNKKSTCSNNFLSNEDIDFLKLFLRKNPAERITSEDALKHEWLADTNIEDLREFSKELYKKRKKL
# Chain of Plasmodium falciparum protein kinase 6 (PK6, PF3D7_1337100) (Q8IDW1 1-305): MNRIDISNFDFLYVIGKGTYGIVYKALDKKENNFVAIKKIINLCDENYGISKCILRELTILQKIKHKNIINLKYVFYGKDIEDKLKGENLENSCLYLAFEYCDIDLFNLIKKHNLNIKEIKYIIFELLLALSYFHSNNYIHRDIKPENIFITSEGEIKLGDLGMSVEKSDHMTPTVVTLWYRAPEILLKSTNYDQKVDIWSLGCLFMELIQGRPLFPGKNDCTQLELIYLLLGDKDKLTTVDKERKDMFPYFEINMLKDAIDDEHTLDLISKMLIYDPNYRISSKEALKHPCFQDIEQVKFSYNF
# Chain of L-lactate dehydrogenase (Plasmodium falciparum (isolate CDC / Honduras)) (Q27743 whole entry, looked up): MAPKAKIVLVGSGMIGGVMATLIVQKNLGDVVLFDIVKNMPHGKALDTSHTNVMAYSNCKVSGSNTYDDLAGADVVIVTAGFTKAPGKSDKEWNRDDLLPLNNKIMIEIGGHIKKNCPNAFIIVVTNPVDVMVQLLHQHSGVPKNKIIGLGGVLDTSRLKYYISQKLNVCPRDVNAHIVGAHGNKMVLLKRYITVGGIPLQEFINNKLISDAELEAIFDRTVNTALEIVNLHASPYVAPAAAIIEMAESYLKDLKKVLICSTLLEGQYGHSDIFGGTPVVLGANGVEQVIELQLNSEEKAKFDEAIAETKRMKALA
# Chain of Calcium-dependent protein kinase 1 (Plasmodium falciparum (isolate 3D7)) (P62344 whole entry, looked up): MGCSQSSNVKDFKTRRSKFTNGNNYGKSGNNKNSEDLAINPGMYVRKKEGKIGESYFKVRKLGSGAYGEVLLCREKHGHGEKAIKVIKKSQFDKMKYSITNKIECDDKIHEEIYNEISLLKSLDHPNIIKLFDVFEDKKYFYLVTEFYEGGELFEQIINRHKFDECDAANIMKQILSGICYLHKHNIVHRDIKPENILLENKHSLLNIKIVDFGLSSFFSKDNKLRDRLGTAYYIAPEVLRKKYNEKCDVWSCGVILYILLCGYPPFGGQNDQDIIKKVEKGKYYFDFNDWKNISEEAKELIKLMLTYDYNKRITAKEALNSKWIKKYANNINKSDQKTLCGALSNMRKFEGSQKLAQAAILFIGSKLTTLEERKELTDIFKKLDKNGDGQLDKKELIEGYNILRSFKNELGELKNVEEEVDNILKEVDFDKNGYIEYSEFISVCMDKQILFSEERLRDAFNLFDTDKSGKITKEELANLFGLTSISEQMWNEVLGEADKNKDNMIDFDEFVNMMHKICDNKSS
SMILES,growth inhibition [1],inhibition [2],inhibition [3],growth inhibition [4],outcome [5],outcome [6],outcome [7],outcome [8]
CNCCNCc1ccc(-c2ccc(-c3nc4c(C)cccc4[nH]3)s2)cc1,26%,16%,5%,97% (active),inactive,inactive,inactive,inactive
Cc1nn(CC(C)C)c2sc(C(=O)N3CCN(S(=O)(=O)c4ccc(C#N)cc4)CC3)cc12,99% (active),14%,-2%,99% (active),inactive,inactive,inactive,inactive
Fc1ccc2c(NN=Cc3ccc(Cl)cc3)ccnc2c1,99% (active),7%,-1%,101% (active),inactive,inactive,inactive,inactive
COc1ccc(C=NNc2cc(C)nc3c(C)cccc23)c2ccccc12,98% (active),3%,0%,102% (active),inactive,inactive,inactive,inactive
c1cc(OCCN2CCCC2)ccc1CNC1CCN(CC2CCCCC2)CC1,54% (active),15%,5%,101% (active),inactive,inactive,inactive,inactive
O=C(Nc1ccc(OC2CCN(Cc3ccccc3)C2)c(Cl)c1)c1ccc(F)cc1 (stereo not drawn),87% (active),7%,7%,90% (active),inactive,inactive,inactive,inactive
COc1cc(OC)cc(-c2nn(-c3ccc([N+](=O)[O-])cc3Cl)c(=S)n2CC2CCCO2)c1 (stereo not drawn),98% (active),5%,0%,98% (active),inactive,inactive,inactive,inactive
O=C(NC1CCN(Cc2ccccc2)CC1)c1ccc2c(=O)n(Cc3ccc(Cl)cc3)c(=S)[nH]c2c1,100% (active),16%,5%,101% (active),inactive,inactive,inactive,inactive
c1cncc(-c2cccc(CNc3nccc(Nc4ccc(OCCN5CCOCC5)cc4)n3)c2)c1,27%,1%,-2%,93% (active),inactive,inactive,inactive,inactive
Cc1cccc2[nH]c(-c3cccc(-c4cccc(NC(=O)c5csnn5)c4)c3)nc12,49%,10%,1%,98% (active),inactive,inactive,inactive,inactive
Cc1cccc2[nH]c(-c3ccc(-c4ccc(CNCC(C)C)cc4)cc3)nc12,90% (active),14%,-1%,100% (active),inactive,inactive,inactive,inactive
COc1ccc(C(=O)CCC(=O)N(Cc2ccc(-c3ccc(CNCc4cccnc4)cn3)cc2)C2CCN(Cc3ccccc3)CC2)cc1F,26%,30%,3%,94% (active),inactive,inactive,inactive,inactive
CCCc1cc(Cc2cnc(N)nc2N)cc(CCC)c1OCCCC(=O)OCC,-5%,-8%,-2%,94% (active),inactive,inactive,inactive,inactive
CCCCn1c(Sc2ccc(C#N)c([N+](=O)[O-])c2)nnc1-c1ccc(OC)cc1,61% (active),12%,0%,93% (active),inactive,inactive,inactive,inactive
CN(C)CCCN1CCN(C(=O)c2cccc(-c3noc(C(F)(F)F)n3)c2)CC1,60% (active),-7%,-4%,92% (active),inactive,inactive,inactive,inactive
Cc1cc(NC(=O)CCN2CCN(c3cccc(Cl)c3Cl)CC2)ccc1N1CCN(C(C)C)CC1,8%,82% (active),7%,99% (active),inactive,inactive,inactive,inactive
C[C@@H]1CN(c2cnn(C/C=C/c3ccc(NC(=O)c4ccc(Cl)cc4)cc3)c(=O)c2Cl)C[C@H](C)N1,82% (active),25%,-2%,88% (active),inactive,inactive,inactive,inactive
COc1cccc(CN2CCC(C(=O)Nc3ccc(-c4nc5ccccc5[nH]4)cc3)CC2)c1,84% (active),9%,-3%,101% (active),inactive,inactive,inactive,inactive
O=C(C1CCCCC1)N1CCOC(CCN2CCC(c3ccccc3)CC2)(c2ccc(Cl)c(Cl)c2)C1 (stereo not drawn),86% (active),6%,6%,92% (active),inactive,inactive,inactive,inactive
COc1ccc(NC(=O)c2ccc(Br)c(C)c2)cc1N1CCN(Cc2ccccc2)CC1,3%,-2%,0%,95% (active),inactive,inactive,inactive,inactive
CN(C)C1CCN(CC#Cc2cc3ncnc(Nc4ccc(OCc5cccc(F)c5)c(Cl)c4)c3s2)CC1,5%,34%,-5%,85% (active),inactive,inactive,inactive,inactive

SMILES,growth inhibition [1],inhibition [2],inhibition [3],growth inhibition [4],outcome [5],outcome [6],outcome [7],outcome [8]
CNCCNCc1ccc(-c2ccc(-c3nc4ccc(F)cc4[nH]3)cc2)cc1,97% (active),30%,4%,98% (active),inactive,inactive,inactive,inactive
CN(C)CCNCc1cccc(-c2ccc3c(Nc4ccc(F)cc4Cl)ccnc3c2)c1,98% (active),17%,1%,102% (active),inactive,inactive,inactive,inactive
O=C(Nc1ccc(F)cc1)c1ccc(C(=O)NC2CCN(CC3CCCCC3)CC2)cc1,0%,34%,-7%,99% (active),inactive,inactive,inactive,inactive
O=C(/C=C/c1ccc(Cl)c(Cl)c1)N1CCN(C(=O)Nc2ccc(F)c(Cl)c2)CC1,87% (active),19%,-6%,97% (active),inactive,inactive,inactive,inactive
CCCCCC(=O)N1CCOC(CCN2CCC(c3ccccc3)CC2)(c2ccc(Cl)c(Cl)c2)C1 (stereo not drawn),51% (active),17%,1%,89% (active),inactive,inactive,inactive,inactive
CCn1c(Sc2ccc(C#N)c([N+](=O)[O-])c2)nnc1-c1cccc(Cl)c1,88% (active),-5%,-2%,95% (active),inactive,inactive,inactive,inactive
CCOC(=O)C(C#N)NC(=O)C=Cc1ccccc1 (stereo not drawn),9%,-7%,6%,96% (active),inactive,inactive,inactive,inactive
CC(=O)Nc1ncc(C(=O)Nc2cccc(-c3cccc(-c4nc5ccc(C(F)(F)F)cc5[nH]4)c3)c2)s1,99% (active),76% (active),3%,101% (active),inactive,inactive,inactive,inactive
CCC(C)(C)c1ccc(S(=O)(=O)Nc2ccc(Cl)c(OCCN3CCCCC3)c2)cc1,93% (active),100% (active),0%,88% (active),inactive,inactive,inactive,inactive
O=C(Nc1ccc(-c2ccccc2)cc1)Nc1cccc(Cn2ncc(N3CCCNCC3)c(Cl)c2=O)c1,52% (active),14%,-1%,102% (active),inactive,inactive,inactive,inactive
CCOC(=O)N1NC(=O)N(c2ccccc2)C1(c1ccccc1)c1ccccc1,82% (active),5%,6%,96% (active),inactive,inactive,inactive,inactive
COc1ccc(CNCc2ccc(F)cc2)cc1-c1ccc(S(=O)(=O)NCCN2CCCC2)s1,65% (active),61% (active),-1%,101% (active),inactive,inactive,inactive,inactive
CC1CN(Cc2ccccc2)CCN1c1ccc(NC(=O)c2cccs2)cc1 (stereo not drawn),96% (active),0%,-2%,96% (active),inactive,inactive,inactive,inactive
CN(N=Cc1ccccc1)C(N)=NCCCC#Cc1cccc(CN2CCCC2)c1,3%,16%,-2%,89% (active),inactive,inactive,inactive,inactive
c1ccc2c(NCCCCCCNc3ccnc4ccccc34)ccnc2c1,12%,43%,5%,100% (active),inactive,inactive,inactive,inactive
O=C(/C=C/c1ccc(Cl)c(Cl)c1)NC1CCC(CN2CCC(c3cc4ccccc4[nH]3)CC2)CC1 (stereo not drawn),-7%,19%,1%,96% (active),inactive,inactive,inactive,inactive
Oc1ccc2nc(N3CCNCC3)nc(NCCCc3ccccc3)c2c1,0%,14%,-4%,102% (active),inactive,inactive,inactive,inactive
COc1ccccc1NC(=O)Nc1ccc(-c2cccc(-c3nc4ccccc4[nH]3)c2)cc1,25%,42%,0%,101% (active),inactive,inactive,inactive,inactive
Cc1cc(OCC2CCN(c3ccc(C(=O)NC4CC4)cn3)CC2)ccc1F,95% (active),6%,3%,94% (active),inactive,inactive,inactive,inactive
O=C(Nc1ccc(Cl)c(-c2nc3ccccc3[nH]2)c1)c1ccc(-c2ccc(Cl)cc2)o1,22%,16%,0%,89% (active),inactive,inactive,inactive,inactive

# From PubChem BioAssay
